Screening data: PubChem BioAssay, National Center for Advancing Translational Sciences (NCATS)
Compounds with a hit are over-represented: about 1.9% of the library has one in this group of screens.
a7 integrin act: activators of alpha7 integrin expression for muscular dystrophy | alpha7betagal myoblasts, beta-gal FDG fluorescence, 48 h | Potency, µM (doses to about 38.3 µM), for inactives: at the top dose activation, usual class: activators | actives 0.064% (n = 350,000) | AID 624291;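 note: potency is the fitted concentration of half-maximal effect; 100% = response of the positive control SU9516; nearly all actives have a fitted effect of over 60% in size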
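Alpha7betagal+/- myoblasts (passage 13) were plated 16-24 hr, then exposed to compounds (1:260 dilution of DMSO stock) for 48 hours at 37C. After MPER lysis, β-galactosidase reporter activity was read as FDG fluorescence (ex 480/em 540) after 30 minutes.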
PKM2 act: increases activity of human pyruvate kinase M2; AID 1631; actives 0.34% (n = 260,000); Potency, µM (doses to about 57.5 µM), without a hit: at the highest dose activation, actives largely listed as activators; purified PKM2, Kinase-Glo ATP luminescence, activation; response scale: 0% is enzyme alone, no compound; P14618; note: potency is the fitted concentration of half-maximal effect; % is set by controls: 0 for no effect and ±100 for the full control effect; nearly all actives have a fitted effect of over 55% in size
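Kinase-Glo luminescence reports ATP generated from ADP (0.1 mM) and PEP (0.5 mM) by purified hPK-M2 after 1 h at room temperature, pH 7.2 imidazole buffer; intermediate enzyme activity allows detecting inhibitors and activators.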
USP2a inh: inhibitors of human ubiquitin-specific protease USP2a; USP2 core, Ub-CHOP2 coupled fluorogenic reporter, 485/531; Potency, µM (titrated, usually from 38.3 µM), for inactives: at the highest dose activity change, negative = inhibition, actives largely listed as inhibitors; AID 463254; actives 0.01% (n = 330,000); O75604;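 note: potency is the fitted concentration of half-maximal effect; plate controls were DMSO wells for no effect and full inhibition by NEM control for full effect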
Target sequence (O75604 whole entry, looked up): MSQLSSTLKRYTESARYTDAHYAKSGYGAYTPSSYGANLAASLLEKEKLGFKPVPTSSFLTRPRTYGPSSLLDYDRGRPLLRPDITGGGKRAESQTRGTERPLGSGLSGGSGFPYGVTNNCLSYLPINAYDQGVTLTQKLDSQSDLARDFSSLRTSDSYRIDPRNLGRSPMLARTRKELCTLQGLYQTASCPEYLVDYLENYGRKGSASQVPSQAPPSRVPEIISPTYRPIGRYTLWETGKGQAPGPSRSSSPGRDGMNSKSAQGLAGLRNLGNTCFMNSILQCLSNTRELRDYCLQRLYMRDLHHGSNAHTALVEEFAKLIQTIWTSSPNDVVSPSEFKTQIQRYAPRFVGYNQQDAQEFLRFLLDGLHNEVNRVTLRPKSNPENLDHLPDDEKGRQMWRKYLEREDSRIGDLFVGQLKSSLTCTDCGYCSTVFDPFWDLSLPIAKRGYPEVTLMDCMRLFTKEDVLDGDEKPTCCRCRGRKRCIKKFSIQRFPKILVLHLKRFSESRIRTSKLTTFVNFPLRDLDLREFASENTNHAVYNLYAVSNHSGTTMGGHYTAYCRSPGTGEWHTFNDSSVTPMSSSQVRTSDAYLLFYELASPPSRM
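USP2 core (10nM final) preincubated 30min RT with compound in 20mM Tris-HCl pH 8.0, 2mM CaCl2, 2mM beta-mercaptoethanol, 0.05% CHAPS; 25nM Ub-CHOP2 plus 25nM reporter substrate added, fluorescence (Ex485/Em531) read after 60min.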
IL-2 act: activates IL-2 in a cell-based reporter assay; IL-2 activation reporter assay, cell-based qHTS; stimulated with anti-CD3/CD4/CD28 beads; in transgenic mouse T cells; actives 0.065% (n = 360,000); activation, % (series mostly up to about 46 µM); in the data active = activation above about 50%; inconclusive = mostly about 30% to 49%; note: 0% is about no effect
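Unstimulated transgenic mouse T cells, 750 per well, received compound and, after 60 minutes, anti-CD3/anti-CD4 bead plus anti-CD28 stimulation. EGFP and DsRed were quantified after 18 hours.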
Pin1 inh: human Pin1 inhibition; Pin1 FP peptide displacement, HiFluor488, 10 min; actives 0.009% (n = 390,000); Q13526; Potency, µM (doses to about 115 µM), inactives show at the top dose activity, negative = inhibition, hits mostly inhibitors; active = well fitted inhibition curve with a large enough effect in the polarisation, with a control signal flat, not every such curve was filed as active; inconclusive = small, poorly fitted or top-dose-only effect, or effect the other way, or a change in a side signal; inactive = no such curve, though single readings can be large or run the other way; the % refers to the polarisation; note: potency is the fitted concentration of half-maximal effect; % is set by controls: 0 for no effect and ±100 for the full control effect
Target sequence (Q13526 whole entry, looked up): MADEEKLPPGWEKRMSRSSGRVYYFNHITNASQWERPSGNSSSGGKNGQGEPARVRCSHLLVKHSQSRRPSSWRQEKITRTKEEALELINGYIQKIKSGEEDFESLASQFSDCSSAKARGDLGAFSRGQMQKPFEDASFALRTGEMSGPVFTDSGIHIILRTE
ClpP mod: qHTS Assay for Activators of ClpP | Potency, µM (highest dose often 57.5 µM), for the others: at the top dose activity change, negative = active | actives 1.9% (n = 340,000) | purified B. subtilis ClpP, FRET peptide cleavage, 20 min | AID 651965, 2013; active = well fitted falling curve with a large enough effect; inconclusive = small, poorly fitted or top-dose-only effect; inactive = no such curve, though single readings can be large or run the other way; note: potency is the fitted concentration of half-maximal effect; the source files actives as falling curves though it sought activators and does not explain the sign; nearly all actives have a fitted effect of over 65% in size
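Purified B. subtilis ClpP, 10 microg/mL final in Tris/HCl pH8 with KCl, BSA, glycerol and Tween-20, cleaved an Abz/nitrotyrosine-quenched decapeptide. Fluorescence (ex 320, em 430) was read at 0 and 20 min at room temperature. Delta was normalized to 5.8 microM ADEP and DMSO/no-enzyme controls.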
The depositor's hits bear a star; ? = inconclusive; . = not tested or not shown; [ ] = remark or other dose. Unless noted, calls come from the whole dose curve; as a rule, active = well fitted curve in the direction sought with a large enough effect; inconclusive = small, poorly fitted or top-dose-only effect, or another doubt; inactive = no such curve, though single readings can be large; an effect the other way counts as inactive or inconclusive.

SMILES | a7 integrin act | PKM2 act | USP2a inh | IL-2 act | Pin1 inh | ClpP mod
Cc1cccc(CSCCNC(=S)Nc2ccccc2)c1 | 6.2% | 8.7% | 0.1% | 0.1 | -1.8% | 25.1µM*
Cc1cc2c(s1)c1cnn(Cc3ccc(F)c(C)c3)c(=O)c1n2C | . | . | . | . | 0.3% | .
Cc1ccccc1OCCC(=O)Nc1cccc(S(=O)(=O)Nc2ccccc2Cl)c1 | 33.8% | 2.3% | -2.2% | 0.6 | -3.5% | 14.1µM*
Cc1ccc(S(=O)(=O)N2CCN(c3nc(-c4ccc(CN5CCOCC5)s4)nc4ccccc34)CC2)cc1 | . | . | . | . | ? | 4.4%
COc1ccc(S(=O)(=O)NCc2ccc(C(=O)N3CCc4ccccc4C3)cc2)cc1 | -0.2% | 5.2% | 2.2% | -0.7 | 4.6% | -1.1%
COC(=O)C1=C[C@@H](C(=O)OC)[C@@H]2C3=C(C(=O)C2(C)C)[C@H](C)n2c(=O)n(C)c(=O)n2[C@@H]3C1 | . | . | . | . | -12.7% | .
Cc1ccc(S(=O)(=O)N2CCN(c3nc(N(C)c4cc(Cl)ccc4O)nc4ccccc34)CC2)cc1 | . | . | . | . | . | -2.3%
CCC1CCCCN1C(=O)COc1ccc2c3c(c(=O)oc2c1)CCC3 (stereo unspecified) | -1.3% | . | 1.6% | 0.2 | 2.4% | 28.2µM*
Cc1oc2cc(O)ccc2c(=O)c1Oc1ccccc1 | 0.0% | -4.9% | 0.8% | -3.5 | -7.0% | 11.2µM*
CC(=O)c1cccc(NC(=S)NC2CCCCC2)c1 | -17.9% | 3.0% | 3.0% | -0.3 | 0.3% | 14.1µM*
COc1ccc(NC(=O)c2oc3ccc(S(=O)(=O)N(C)C4CCCCC4)cc3c2C)cc1Cl | . | . | . | . | -1.3% | 28.2µM*
CCC(C)C(=O)Nc1nnc(-c2cccs2)s1 (stereo unspecified) | 7.2% | 0.3% | 0.7% | 0.7 | 1.2% | 31.6µM*
Cc1c(O)ccc2c3c(c(=O)oc12)CCCC3 | -8.0% | -4.7% | 2.5% | -0.7 | -8.0% | 25.1µM*
COc1cccc(CNC(=O)CCC(=O)N2CC(C)Oc3ccccc32)c1OC (stereo unspecified) | -5.4% | 3.4% | -2.4% | -0.7 | -3.3% | 0.2%
C=C1C=C(C(F)F)n2ncc(C(=O)N3CCCCC3)c2N1 | . | . | . | . | . | -1.8%
CCOc1ccc(S(=O)(=O)NCC2CCCO2)c2ccccc12 (stereo unspecified) | -5.1% | -15.6% | -1.5% | -0.5 | -1.4% | -2.6%
Cc1cc(Br)ccc1NC(=O)COC(=O)c1ccccc1OCC(=O)N(C)C | . | . | . | . | . | -2.1%
CCCC1C(C(=O)OCC)=C(C)NC(C)=C1C(=O)OCC | -17.5% | -0.3% | 2.2% | 0.8 | -9.7% | 20µM*
CC(C)Nc1nc(C#N)nc(Nc2ccccc2)n1 | . | . | . | . | 2.0% | .
Cc1c(Br)c([N+](=O)[O-])nn1CC(=O)NCc1ccco1 | -16.4% | -19.0% | 5.5% | 1.4 | -3.6% | 35.5µM*
CCOC(=O)c1cc(-c2cc3ccccc3o2)nc2c1c(=O)[nH]c(=O)n2CCOC | 13.3% | -6.4% | 0.4% | 2.1 | ? | 7.08µM*
CCOC(=O)C1CCN(c2nc(N)c3c(N)nc(SCC(=O)O)cc3c2C#N)CC1 | -2.2% | 10µM* | 3.6% | 2.1 | ? | 3.7%
COc1cc2c(cc1NS(=O)(=O)N1CCCCC1)oc1ccccc12 | -15.8% | -7.7% | 0.7% | -2.6 | 1.6% | 31.6µM*
CCOC(=O)N1CCN(C(=O)c2ccc3nc4ccsc4c(=O)n3c2)CC1 | 0.0% | -1.9% | 2.2% | -1.3 | -8.1% | 4.1%
CC(C)(C)Cc1nnc(NC(=O)Cc2ccc([N+](=O)[O-])cc2)s1 | -8.3% | 4.3% | -5.9% | 0.2 | -1.1% | -0.3%
SMILES | a7 integrin act | PKM2 act | USP2a inh | IL-2 act | Pin1 inh | ClpP mod
CCCC(=O)Oc1ccc2[nH]c(C(=O)c3cc4ccccc4[nH]3)cc2c1 | . | . | . | . | . | -6.6%
O=S(=O)(c1ccccc1)N1CCN(c2nc(C3CC3)nc3ccccc23)CC1 | . | . | . | . | -17.2% | .
C=CC1=C2C=C(C3CC3)N(c3ccc(OC)cc3)C=C2C(=O)C(C)(OC(=O)c2ccco2)C1=O (stereo unspecified) | . | 1.3%[11.5 µM] | . | . | . | .
O=C(O)CCn1cc(/C=C2/NC(=S)N(c3ccccc3)C2=O)c(-c2ccccc2)n1 | 20µM* | -2.6% | -0.1% | 1.3 | -1.1% | 12.6µM*
CN(CCOc1ccc(Cl)cc1)C(=O)c1cc(-c2ccco2)nc2ccccc12 | 31.7% | . | 0.7% | -4.6 | 28.5% | 28.2µM*
CCN(Cc1cccc(S(=O)(=O)O)c1)c1ccc(C(=C2C=CC(=[N+](CC)Cc3cccc(S(=O)(=O)O)c3)C=C2)c2ccc(O)cc2S(=O)(=O)O)cc1 | . | . | . | . | . | -3.2%
COC(=O)c1ccc(C2C(C#N)=C(C)NC3=C2C(=O)CC(C)(C)C3)cc1 (stereo unspecified) | 18.2% | -4.2% | 0.5% | -2.7 | 5.2% | 22.4µM*
COc1ccc(OC)c(NC(=O)CSCc2cnn(-c3ccccc3)c2-n2cccc2)c1 | -37.4% | -0.7% | 4.5% | 0.4 | 6.0% | 31.6µM*
COc1ccc(/C=C/c2nnc(NC(=O)COc3ccc(Cl)cc3)s2)cc1 | . | . | . | . | 7.3% | ?
CN(C)c1ccc(C=Nc2cncc3ccccc23)cc1 | . | . | . | . | . | 20.4%
Cc1cn2c(=O)c(S(=O)(=O)NCc3ccc(F)cc3)c(C)nc2s1 | . | . | . | . | 2.4% | 31.6µM*
O=C1C[C@H](c2ccc(-c3ccccc3)cc2)N1S(=O)(=O)c1ccccc1[N+](=O)[O-] | . | . | . | . | -12.0% | .
O=C(NCc1ccccc1)c1ccc(CSc2nc3cccnc3n2Cc2ccccc2F)cc1 | . | . | . | . | 12.4% | ?
CC(C)=CCC/C(C)=C/CC/C(C)=C/CCC1(C)CCc2cc(O)ccc2O1 (stereo unspecified) | . | . | . | . | . | -1.9%
Cc1ccc2nc(COC(=O)c3ccc(Cl)nc3)cc(=O)n2c1 | 16.1% | . | -0.7% | 0.0 | -1.1% | 1.0%
Cc1c(C(=O)N2CCC3(CC2)CC(=O)c2ccccc2O3)cccc1[N+](=O)[O-] | 6.2% | . | 3.6% | -1.8 | 1.3% | -16.3%
O=C(O)[C@@H]1CCCN1C(=O)COc1ccc2c3c(c(=O)oc2c1)CCC3 | 17.4% | 5.4% | 0.2% | 0.4 | 5.5% | 5.2%
O=S(Cc1ccc(Br)cc1)Cc1nnc(SCc2ccc(Cl)cc2)n1-c1ccccc1 (stereo unspecified) | ? | 0.8% | -1.7% | 0.3 | 0.7% | 1.4%
Cc1ccc(NC(=O)C(C)c2ccc(-c3ccccc3)c(F)c2)cc1 (stereo unspecified) | -35.0% | -4.6% | 1.0% | 0.0 | 7.1% | 35.5µM*
O=C1Cc2cc(S(=O)(=O)N3CCN(c4ccc(C(F)(F)F)cc4)CC3)ccc2N1 | . | . | . | . | 5.4%[230 µM] | .
Clc1ccc(-c2nnc3ccccn23)cc1 | 3.1% | -3.0% | 2.7% | 2.8 | -0.4% | 28.2µM*
NC(C(=O)O)c1nn[nH]n1 (stereo unspecified) | . | . | . | . | -1.1% | .
